Values without a mark were called inactive. Activity calls are given as the source filed them. Calls come from the whole dose curve; as a rule, active = well fitted inhibition curve with a large enough effect; inconclusive = small, poorly fitted or top-dose-only effect; inactive = flat fitted curve, though single readings scatter.
Each compound was assayed against DNA dC->dU-editing enzyme APOBEC-3G (Homo sapiens) (UniProt Q9HC16) (assay: qHTS for inhibitors of Vif-A3G interactions: Validation (AID 588379; note: 0% is about no effect)). Details: Vif-A3G protein interaction assay; series mostly up to 46.1 µM; activity change, negative = inhibition: at the top concentration.
Chain of DNA dC->dU-editing enzyme APOBEC-3G (Homo sapiens) (Q9HC16 whole entry, looked up): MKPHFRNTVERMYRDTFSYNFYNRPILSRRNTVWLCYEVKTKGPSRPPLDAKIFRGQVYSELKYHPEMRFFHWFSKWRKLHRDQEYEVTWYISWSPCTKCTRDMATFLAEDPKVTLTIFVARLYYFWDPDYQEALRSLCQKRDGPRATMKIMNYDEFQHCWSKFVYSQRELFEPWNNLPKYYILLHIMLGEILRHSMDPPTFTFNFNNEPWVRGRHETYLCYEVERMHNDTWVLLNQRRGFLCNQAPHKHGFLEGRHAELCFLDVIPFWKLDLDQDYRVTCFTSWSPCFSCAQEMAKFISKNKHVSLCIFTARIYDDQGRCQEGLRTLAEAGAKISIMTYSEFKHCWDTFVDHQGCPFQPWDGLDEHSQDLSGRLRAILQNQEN
Outline: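 Yellow fluorescence (Ex 488, Em 500-530) of Vif-coexpressing HeLa A3G-eYFP cells, scanned by Acumen cytometer, reports blocked A3G degradation. Cells plated at 700/well overnight at 37 deg C before compound addition, then a further overnight compound incubation at 37 deg C.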

Row | SMILES | Potency | activity change, negative = inhibition
1 | CC(C)NC[C@H](O)COc1ccc(CC(N)=O)cc1 | inactive | –
2 | O=C(OCCN1CCOCC1)C1(c2ccccc2)CCCCC1 | – | 1.27%
3 | Cc1nc2c(OCc3ccccc3)cccn2c1CC#N | – | -1.54%
4 | COc1cc(CNC(=O)CCCCCCC(C)C)ccc1O | – | 2.84%
5 | CSC(=N)N | – | -5.4%
6 | N=C(N)SCCc1cnc[nH]1 | – | -1.4%

— PubChem BioAssay (NCATS)
